aSyn UTR act: Activators via SNCA 5'UTR binding, MLPCN | actives 7.1% (n = 300,000) | AID 1814 | activity score, % (tested at 7.5 µM), hits read low | alpha-synuclein 5'UTR reporter, activators screen; in the data active = activity score below about -60%
Numbers without * were called inactive. Not all results are given here.

SMILES | aSyn UTR act
CC1CC1C(=O)Nc1ccc(-c2ccccc2)cc1 (stereo unspecified) | -152*
O=C(Nc1ccc2c(c1)OCO2)N1CCOCC1 | -84*
CCn1cc(C(=O)NCc2ccco2)c(=O)c2cc(S(=O)(=O)N3CC(C)CC(C)C3)ccc21 (stereo unspecified) | 82
O=C(Nc1ccc(F)cc1)Oc1ccc[nH]c1=O | -82*
O=C(COc1ccc2ccccc2c1Br)Nc1cccnc1 | -210*
CCC(CC)c1nnc(NC(=O)c2ccc3ccccc3n2)s1 | -86*
O=C(/C=C/c1cccs1)Nc1nccs1 | -97*
Clc1ccc(OCc2noc(-c3ccsc3)n2)c(Cl)c1 | -170*
Cc1ccc(NC(=O)CSc2nccn2Cc2ccco2)cc1 | -85*
O=C(Nc1ccc(N2CCOCC2)c(Cl)c1)c1ccccc1Cl | -66*
O=c1cc(-c2ccccc2)c2ccc(O)cc2o1 | 48
COc1ccc(-c2oc3ccccc3c2C(=O)OCc2ccccc2)cc1 | -102*
CCc1cc(C(=O)Nc2ccc(C)cc2Br)cs1 | -255*
Cc1nc(Nc2ccccc2)c2oc3ccc(Cl)cc3c2n1 | -93*
CCOC(=O)Cc1cc(-c2ccc(O)cc2)nc2ccc3ccccc3c12 | -80*
O=C(c1ccc(Br)cc1)C(CN1CCOCC1)c1ccccc1 (stereo unspecified) | -152*
COC(=O)c1ccc2nc(NC(=O)COC(=O)CSc3nc(C)cc(C)n3)sc2c1 | -88*
CCc1ccc(NC(=O)CSc2ccccn2)cc1 | -74*
O=C(Nc1nc2ccccc2[nH]1)C1CCCO1 (stereo unspecified) | -79*
Cc1cc2oc(=O)c(CC(=O)NCCCN(C)C)c(C)c2c2occ(C(C)(C)C)c12 | 61
O=C(NC1=NCCS1)c1sc2ccccc2c1Cl | -166*
CC(C)C1COC(c2cccc3ccccc23)=N1 (stereo unspecified) | -115*
CN(C)C(/C=C/Nc1ccc(F)cc1)=C(C#N)C#N | -63*
CCCCOc1ccc(-c2ncc(C(=O)O)c(C)n2)cc1 | -123*
CC1CCC(NC(=O)C2CCN(c3c4c(nc5ncnn35)CCC4)CC2)CC1 (stereo unspecified) | -65*
SMILES | aSyn UTR act
O=C(NNC(=O)C(c1ccccc1)c1ccccc1)c1ccccn1 | 72
CC1CN(C(=O)Nc2ccc3c(c2)OCO3)CC(C)O1 (stereo unspecified) | -152*
CCn1c(C)nc2cc(NC(=O)Nc3cccc(C(C)=O)c3)ccc21 | -99*
CC(C)Oc1ccc(C(=O)Nc2cccc3cccnc23)cc1 | -136*
COc1ccc(C(=O)NCC2OCCc3ccccc32)c(O)c1 (stereo unspecified) | -88*
CN1CCN(/N=C/c2cccc(Cl)c2Cl)CC1 | -72*
COc1ccc(CCNC(=O)C2CC(c3ccccc3[N+](=O)[O-])=NO2)cc1 (stereo unspecified) | -95*
Cc1ccc2c(CC(=O)NCc3ccco3)coc2c1C | -95*
S=C(NCc1ccco1)Nc1ccc(Br)cc1Cl | -141*
O=S(=O)(c1ccc(Cl)s1)N1CCCc2cccc(O)c21 | -125*
CC(=O)Nc1ccc(OS(=O)(=O)c2ccc([N+](=O)[O-])cc2)cc1 | -115*
O=C(Nc1ccc2c(c1)OCCO2)C1CCN(C(=O)c2ccc(F)cc2)CC1 | -85*
CCc1ccc(NC(=O)c2ccc3nc(N)sc3c2)cc1 | -131*
c1coc(CSc2ncnc3c2oc2ccccc23)c1 | -91*
Cc1ccccc1/C=N/N1CCN(c2ccccc2)CC1 | -131*
COc1ccc(NC(=O)C2C3CC/C=C\CCC32)cc1 (stereo unspecified) | -141*
Cc1nc(SCc2cccc(C(=O)O)c2)nc2c1CCCC2 | 59
O=C1CC(c2ccccc2)=NN1c1nc(-c2ccccc2)cs1 | -150*
Cc1cc(C)nc(NC(=S)Nc2ccccc2)n1 | -84*
CC(C)(C)OC(=O)N/N=C\c1ccc[nH]1 | -77*
CCCN(C(=O)c1ccco1)c1nnc(-c2ccccc2C)s1 | -89*
Cc1ccc(NC(=O)C(=O)NCCCN2CCCC2=O)cc1 | -71*
CC1=C(C(=O)Nc2ccccn2)C(c2ccc(Cl)cc2)NC(=S)N1 (stereo unspecified) | -122*
COc1ccc2oc(C(=O)OCC(=O)NCCN3C(=O)CSC3=O)c(C)c2c1 | -71*
Cc1cccc(-c2nc(C#N)c(N3CCCCCC3)o2)c1 | -68*
SMILES | aSyn UTR act
Cc1cc(C(=O)Nc2ccccn2)no1 | -104*
Cn1c(=O)c(C(=O)NC2CCCCCCC2)c(O)c2ccccc21 | -166*
CC(C)C(=O)N1CCN(c2ccc(NC(=O)c3ccc4c(c3)OCCO4)cc2Cl)CC1 | -109*
COc1ccc(-c2nc3ccccc3s2)cc1O | 85
COc1ccc(OC)c(N/C(C)=C/C(=O)c2ccccc2)c1 | -113*
N#C/C(=C(/O)c1ccco1)c1nc2ccccc2s1 | -128*
O=C(/C=C/c1ccoc1)c1ccccc1O | -76*
CC(=O)NCCC1CCCCN1C(=O)c1cc(COc2cc(C)ccc2C)on1 (stereo unspecified) | -144*
Cc1ccccc1Nc1nc(N)nc(CSc2ccc(F)cc2)n1 | -125*
N/C(=N\OC(=O)c1cc([N+](=O)[O-])ccc1Cl)c1cccnc1 | 88
Cc1nn(-c2ccc(N3CCCCC3)nn2)c(C)c1CCC(=O)Nc1ccc(F)c(F)c1 | -66*
O=C(Nc1ccc2oc(-c3ccccc3)nc2c1)C1CCCO1 (stereo unspecified) | -162*
CC(Cc1cccs1)NC(=O)Nc1ccc([N+](=O)[O-])cc1 (stereo unspecified) | -75*
CCN1C(=S)SC(=O)C1=C1C=C(C)OC(C)=C1 | -97*
COC(=O)c1ccc(NC(=O)Nc2cccc(F)c2)cc1 | -206*
CCN(CC)S(=O)(=O)c1cccc(NC(=O)c2cc3ccccc3o2)c1 | -126*
CCc1cc2cc(C(=O)Nc3ccc(C)cc3)sc2s1 | -90*
Cc1cc(C)nc(SC2=CS(=O)(=O)c3ccccc32)n1 | -120*
O=c1c(Cl)c(Cl)cnn1Cc1nnc(-c2ccccc2Br)o1 | -66*
CC1=NN(c2ccccc2)C(=O)C1C(=O)C(=O)Nc1ccc(F)cc1 (stereo unspecified) | -168*
CC(=O)c1ccc(OCc2cc(C(=O)NC(C)CCn3cccn3)no2)cc1 (stereo unspecified) | -164*
O=C(COc1ccccc1)Nc1ccc(-c2nnc(-c3ccco3)o2)cc1 | -84*
O=C(NCc1ccc(Cl)cc1)c1cnn2ccccc12 | -142*
COc1ccc(C(=O)CNc2ccccc2CO)cc1 | -70*
O=C(Oc1cccc(NC(=O)c2ccco2)c1)c1cccc(S(=O)(=O)N2CCCC2)c1 | -72*
SMILES | aSyn UTR act
CCOC(=O)Oc1ccc2c(=O)c(Oc3cccc(C)c3)coc2c1 | -75*
[O-][n+]1onc2c1CCc1c-2nn(-c2ccccc2Cl)[n+]1[O-] | -155*
CCCCNC(=O)Nc1nc2ccc(CC)cc2s1 | -124*
Cc1ccnc(Nc2nc(-c3ccc(O)cc3)cs2)c1 | -232*
N/C(=N\OC(=O)c1ccc2ccccc2c1)c1ccc(Br)cc1 | -103*
CCCCNC(=O)C1CC(c2cccc(F)c2)=NO1 (stereo unspecified) | -94*
CC(C)(C)NC(=O)C(=O)NNC(=O)c1cccc(F)c1 | -89*
O=C(Nc1ccc2c(c1)OCO2)c1c(Cl)nc2sccn12 | -205*
CCCOc1ccc(-c2cc(C(=O)NCC3CCCO3)c3ccccc3n2)cc1 (stereo unspecified) | -73*
CC(=O)c1sc2nc(-c3ccco3)ccc2c1N | -81*
COc1ccc(-c2noc(C3CCCN(C(=O)c4ccccc4)C3)n2)cc1 (stereo unspecified) | -76*
Cc1cc(C)nc(NC(=O)/C=C/c2ccccc2Cl)n1 | -161*
Cn1c(=O)c(C(=O)NCc2ccccc2Cl)c(O)c2ccccc21 | -78*
COc1ccc(/C=C/c2nc3ccccc3n2C)cc1 | 109
Cc1[nH]n(-c2ccc(Cl)cc2)c(=O)c1C=Nc1ccc(S(=O)(=O)N2CCOCC2)cc1 | -69*
Cc1cs/c(=N/C(=S)Nc2ccccc2)n1C | -115*
Nn1c(SCc2ccccc2F)nnc1-c1ccccn1 | -125*

Screening results (PubChem)
